Source: PubChem (several laboratories)
A selection: hits, their analogues and other compounds. The true share with any hit is near 2.7%.
MPTP inh: permeability transition pore inhibition; isolated mouse mitochondria, Ca2+ swelling absorbance, 30 min; inhibition, % at 10 µM; 1.4% of 360,000 active;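 active = inhibition of 50% or more, scaled per plate between neutral and stimulator controls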;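 also: 0% = DMSO wells given calcium and 100% = 1 mM EGTA wells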
SKN-1 inh: blocks SKN-1 activity in C. elegans. C. elegans VP596 Pgst-4::GFP/RFP ratio, acrylamide-induced, 24 h. inhibition, % at 21.8 µM. 0.49% of 360,000 active. AID 624304;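 active = interference check ratio from 0.5 to 1.5 plus GFP to RFP signal ratio inhibition reaching or exceeding a fixed threshold, cut at about 30% in these data, passing the limit was not always enough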
NRP1-CendR mod: alters CendR peptide binding to human NRP-1. inhibition, % at 25 µM. 0.85% of 360,000 active. O14786. FAM-RPARPAR peptide binding to NRP-1, fluorescence polarization. AID 602438;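 active = inhibition or corrected inhibition above about 18%, plus a signal ratio from 0.5 to 1.5, limit read from the data, passing the limit was not always enough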
ATG4B inhibitor: inhibitors of human ATG4B cysteine protease. ATG4B cleavage of LC3-PLA2, NBD-HPC fluorescence, 1 h. inhibition, % at 8.33 µM. 0.51% of 340,000 active; in the data active = inhibition above about 40%
Target sequence (Q9Y4P1 whole entry, looked up): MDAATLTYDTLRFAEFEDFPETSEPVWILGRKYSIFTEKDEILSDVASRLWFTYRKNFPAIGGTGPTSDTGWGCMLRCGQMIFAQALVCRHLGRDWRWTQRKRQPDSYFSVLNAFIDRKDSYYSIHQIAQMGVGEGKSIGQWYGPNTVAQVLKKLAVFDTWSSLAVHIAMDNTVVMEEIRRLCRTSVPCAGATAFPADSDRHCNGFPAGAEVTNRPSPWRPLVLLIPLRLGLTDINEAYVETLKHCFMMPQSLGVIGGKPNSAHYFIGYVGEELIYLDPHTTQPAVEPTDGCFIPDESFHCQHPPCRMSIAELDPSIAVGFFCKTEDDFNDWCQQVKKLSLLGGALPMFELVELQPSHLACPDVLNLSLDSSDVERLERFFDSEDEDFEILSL
F508del corr: CFTR F508del correction in bronchial cells; 0.36% of 350,000 active; AID 720511; activity (quench increase), % at 7.58 µM; CFBE cells, YFP halide quenching; stimulated with forskolin plus potentiator P3; % fluorescence drop versus neutral controls;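 active = mean added fluorescence quench of at least 8% versus neutral control, with both replicates also reaching 8%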;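 also: cells transiently co-express mutant CFTR-F508del with the halide-sensitive YFP; corrector assay measuring rescue of mutant channel to the surface after 24 h compound exposure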
The depositor's hits bear a star; · = no result given; ! = a repeat was not active.

SMILES | MPTP inh | SKN-1 inh | NRP1-CendR mod | ATG4B inhibitor | F508del corr
CCC(=O)Nc1nc(C)c(Oc2ccccc2)c(=O)[nH]1 | -1.4 | -8.2 | 23.9* | -4.1 | ·
COc1ccc(-n2c(C)nc3cc(C(=O)NCc4ccco4)ccc32)cc1 | -5.6 | 41.4* | 4.6 | -13.7 | ·
O=C(c1cccc(F)c1)N1CCCCN2[C@@H](CO)[C@H](c3ccc(-c4ccc(F)cc4)cc3)[C@@H]2C1 | · | · | · | · | 0.6
Cc1cc(C)cc(NC(=O)Cc2ccc(S(=O)(=O)N3CCCC3)s2)c1 | 0.4 | -8.1 | -0.6 | -10.2 | 0.1
COc1ccc(CNC(=O)C[C@H]2CC[C@H]3[C@@H](COc4ccc(NC(=O)C5CC5)cc4C(=O)N3C)O2)cc1 | · | · | · | · | 2.1
C[C@@H]1CN([C@H](C)CO)C(=O)CCCn2cc(nn2)CO[C@@H]1CN(C)S(=O)(=O)c1cn(C)cn1 | · | · | · | · | -2.0
C[C@@H]1CN([C@H](C)CO)S(=O)(=O)c2ccc(-c3ccc(C#N)cc3)cc2O[C@H]1CN(C)Cc1cccc(F)c1 | · | · | · | · | 8.1*
CCC1=C(OC(=O)N(CC)CC)N2C(=O)OC(=NCCc3c[nH]c4ccccc34)[C@]2(Cc2ccccc2)[C@H]2C1=CC[C@H]1C(=O)N(CC(=O)OC)C(=O)[C@H]12 | 0.4 | 1.5 | 2.1 | 5.5 | 0.6
C[C@H]1CN([C@@H](C)CO)C(=O)c2ccccc2-c2ccccc2CO[C@H]1CN(C)Cc1ccc(Oc2ccccc2)cc1 | · | · | · | · | -3.2
CCOc1ccc(S(=O)(=O)NC2=NCCCCC2)cc1 | 0.0 | 6.3 | 17.6* | -2.0 | 1.5
Brc1ccc(-c2cnc(-c3cccs3)o2)cc1 | 0.6 | 89.4* | 16.6 | -2.2 | ·
C[C@@H](O)C#Cc1ccc2c(c1)O[C@@H](CN(C)C(=O)CC1CC1)[C@@H](C)CN([C@@H](C)CO)S2(=O)=O | · | · | · | · | -1.2
Cc1ccc(/C=C/c2onc(C)c2S(=O)(=O)N2CCC(C(=O)N3CCCCC3)CC2)cc1 | -0.6 | -3.1 | 8.5 | 0.0 | -1.4
CC(C)NC(=O)N(C)C[C@@H]1Oc2c(NC(=O)c3ccc(-c4nccs4)cc3)cccc2C(=O)N([C@H](C)CO)C[C@@H]1C | · | · | · | · | 2.1
C[C@H](CO)N1C[C@H](C)[C@H](CN(C)C(=O)Nc2ccc(F)cc2)Oc2ncc(C3=CCCCC3)cc2C1=O | · | · | · | · | -3.6
COc1ccc2c(c1)OC[C@H]1[C@H]2N2C(=O)CN(CC3CCCO3)C(=O)[C@@]2(C)[C@H]1c1ccccc1 (stereo partly drawn) | -0.1 | 2.9 | 26.5* | -4.4 | 1.8
CN(Cc1ccc(F)cc1)C(=O)c1cccc(OC2CCN(C3CCCC3)CC2)c1 | 1.2 | -2.4 | 26.1* | -16.9 | -0.5
CC1CCN(C(=O)c2nc[nH]c2C(=O)N2CCC(C)CC2)CC1 | -0.2 | 18.1 | 36.3* | -9.6 | -0.4
CC(C)(C)N(NC(=O)Nc1ccccc1)C(=O)c1ccccc1Cl | -4.1 | -7.0 | 25.4* | 2.4 | ·
O=[N+]([O-])c1ccccc1NCCOc1ccccc1 | -20.4 | 45.8* | 2.2 | 1.3 | ·
Fc1ccc(-c2csc(Nc3ccccn3)n2)cc1 | 0.3 | 74.6* | 5.1 | 6.2 | 4.1
CCOc1ccc(NC(=O)CSc2nnc(COc3c(C)cccc3C)o2)cc1 | 0.7 | 10.3 | 24.0* | -5.7 | 3.0
CCN(CC)S(=O)(=O)c1cc(NC(=O)COC(=O)CCC(=O)c2cccs2)ccc1C | 0.0 | -3.1 | 26.1* | -18.3 | -1.9
COc1ccc2c(c1)[C@H]1[C@H](CO2)[C@H](c2ccccc2)[C@]2(C)C(=O)Nc3ccc(C)cc3C(=O)N12 | 0.9 | 0.7 | 3.8 | 6.0 | -1.5
Cc1ccc(/C=C/C(=O)c2cc(Br)ccc2OC(=O)c2ccco2)cc1 | 3.6 | -39.2 | -7.7 | -3.3 | ·
SMILES | MPTP inh | SKN-1 inh | NRP1-CendR mod | ATG4B inhibitor | F508del corr
COCC(=O)N[C@@H]1CC[C@H](CC(=O)N2CCCCC2)O[C@H]1CO | · | · | · | · | 1.7
CC(C)N1C(=O)[C@@]2(Cc3ccccc31)c1ccccc1C(=O)N(Cc1ccccc1)[C@H]2c1ccc(CO)cc1 | · | · | · | · | -0.2
CCCNC(=O)C[C@@H]1C[C@H]2c3cc(NC(=O)NC4CCCC4)ccc3O[C@H]2[C@@H](CO)O1 | · | · | · | · | 1.2
O=C(c1cccnc1)N1CC[C@@H]2[C@@H](CO)Nc3ccc(-c4ccc(F)cc4)cc3[C@@H]21 | · | · | · | · | 1.7
Cc1ccc(C(=O)N/N=C/c2cc(Br)ccc2O)cn1 | 0.0 | 10.2 | 7.0 | -5.7 | 12.0*
O=C(NC(=S)Nc1ccc(-c2ccccc2)cc1)c1ccccc1 | -0.3 | 26.3 | -0.3 | -0.7 | 10.2*
N#Cc1ccccc1NC(=O)Nc1ccc(Cl)cc1 | -0.1 | 0.0 | 0.8 | 5.0 | ·
COc1ccccc1-c1ccc2c(c1)O[C@H](CN(C)C(C)=O)[C@@H](C)CN([C@H](C)CO)S2(=O)=O | · | · | · | · | 0.0
NS(=O)(=O)c1ccc(CNC(=S)Nc2ccc(Cl)c(Cl)c2)cc1 | 1.2 | -4.5 | 6.2 | -0.5 | 0.7
O=C(C[C@H]1CC[C@H]2[C@@H](COC[C@H](O)CN2Cc2cc(F)ccc2F)O1)NCc1ccc(Cl)cc1 | · | · | · | · | 1.1
COC(=O)CCC(=O)Nc1cccc2c(NC(=O)CCC(=O)OC)cccc12 | -3.1 | 3.7 | 20.7* | 0.6 | ·
COc1ccc(C(=O)N/N=C/c2ccc(OC)c(CSc3ccccn3)c2)cc1 | 2.5 | 9.3 | -2.5 | 17.2 | 1.0
N#CCCN(C(=O)COC(=O)c1cc(=O)c2ccccc2o1)c1ccccc1 | -0.3 | 1.7 | -11.9 | -9.8 | 12.9*
O=C(O)C(Oc1ccc2ccccc2c1)c1ccccc1 (stereo not drawn) | 2.5 | 39.5* | 11.1 | 3.8 | -0.7
O=C(/C=C/Sc1ccccc1)c1ccc(Cl)cc1 | -0.5 | 35.7* | 4.8 | -4.8 | ·
COc1ccc(C(=O)OCCc2ccc(O)cc2)cc1 | -0.4 | -18.9 | 8.6 | -0.5 | -0.2
CCSc1n[nH]c2nc3c(c(=O)n12)C1(CCCCC1)Cc1ccccc1-3 | 33.0 | -1.2 | 10.3 | 22.1 | 3.4
COc1cccc(NC(=O)N2CC3(C2)[C@H](c2ccccc2)[C@H](CO)N3C(=O)C2CCCC2)c1 | · | · | · | · | 1.2
COc1ccc(/C=N/NC(=O)c2cccnc2)cc1CSc1ccccn1 | 6.7 | -5.0 | -5.2 | -6.0 | 11.0*
COc1ccc(S(=O)(=O)Nc2cccc3c2O[C@@H](CN(C)S(=O)(=O)c2cccs2)[C@H](C)CN([C@H](C)CO)C3=O)cc1 | · | · | · | · | 2.0
Cc1cccc(C)c1OCCCN1CCCC1 | -3.4 | -4.7 | -5.0 | -1.8 | ·
CSc1nc2ccccc2c(=O)n1C1CCOC(C)(C)C1 (stereo not drawn) | -1.3 | -2.2 | 27.7* | 0.9 | 0.0
Cc1ccc(NC(=S)N2CCN(c3ncccn3)CC2)c(C)c1 | 0.5 | -5.6 | -0.8 | 3.7 | -0.4
COc1ccccc1C#Cc1ccc2c(c1)O[C@@H](CN(C)Cc1cccnc1)[C@H](C)CN([C@@H](C)CO)S2(=O)=O | · | · | · | · | 9.5*
CO[C@H]1CN(C)C(=O)c2ccc(NC(=O)c3ccccc3)cc2OC[C@@H](C)N(C(=O)CN(C)C)C[C@H]1C | · | · | · | · | -0.7
CCC(C)(C)c1ccc(Oc2ccc(N)cc2)cc1 | 8.8 | 3.4 | 43.6* | 8.7 | -5.2
O=C(/C=C/Nc1ccc(F)cc1Br)c1ccccc1 | 1.3 | 37.0* | 8.1 | 8.1 | ·
